Screens as filed in PubChem BioAssay.
SmPrx2 inh: Schistosoma Mansoni Peroxiredoxins (Prx2); AID 448, 2006; S. mansoni Prx2 activity coupled to TGR/GSH (TGR is thioredoxin glutathione reductase), NADPH fluorescence loss, qHTS; Schistosoma mansoni peroxiredoxin 2 (Prx2); hit rate 0.07% among 65,000; Potency, µM
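Enzyme mix: 100 uM NADPH, 25 nM TGR, 700 uM GSH, 50 nM Prx2 in 100 mM phosphate pH 7.4, 10 mM EDTA, 0.01% Tween-20. 15 min RT with compound; NADPH/GSH added, H2O2 starts reaction; NADPH fluorescence read 8 min.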
AmpC det inh: Promiscuous and Specific Inhibitors of AmpC Beta-Lactamase (assay with detergent) | purified AmpC, nitrocefin hydrolysis with detergent | hit rate 0.09% among 71,000 | P00811 | Potency, µM (titrated, usually from 28.7 µM), for inactives: at the top dose activity change, negative = inhibition | AID 584, 2007; active means well fitted curve in the direction sought with a large enough effect; inconclusive means small, poorly fitted or top-dose-only effect; further: on the % scale 0 is the no-effect control and ±100 the full control effect
Target sequence (P00811 whole entry, looked up): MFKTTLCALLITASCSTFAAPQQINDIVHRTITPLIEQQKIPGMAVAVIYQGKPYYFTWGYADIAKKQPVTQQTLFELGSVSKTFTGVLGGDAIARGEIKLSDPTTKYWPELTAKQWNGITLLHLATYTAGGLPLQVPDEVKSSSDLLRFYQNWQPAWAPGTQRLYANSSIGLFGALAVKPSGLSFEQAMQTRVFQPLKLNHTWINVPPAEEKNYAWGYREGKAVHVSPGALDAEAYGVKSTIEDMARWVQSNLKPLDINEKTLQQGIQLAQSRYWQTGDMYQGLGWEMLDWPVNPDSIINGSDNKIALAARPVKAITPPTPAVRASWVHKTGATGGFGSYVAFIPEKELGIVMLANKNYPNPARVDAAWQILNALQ
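E. coli AmpC (5.3 nM) in 20 mM phosphate pH 7.0 with 0.01% Triton X-100, preincubated 15 min RT with compound; nitrocefin (2 uL of 800 uM stock) hydrolysis followed by 480 nm absorbance every 20 s over 4 min.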
AmpC inh no det: Promiscuous and Specific Inhibitors of AmpC Beta-Lactamase (assay without detergent). AmpC nitrocefin hydrolysis, absorbance 480 nm, no detergent. AID 585, 2007. Potency, µM (titrated, usually from 28.7 µM), without a hit: at the top dose activity change, negative = inhibition. hit rate 1.8% among 71,000. P00811; further: % of control where 0% means no effect
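AmpC in 20 mM phosphate buffer pH 7.0 was preincubated 15 min at room temperature with compounds. Nitrocefin (800 uM stock) was then added and hydrolysis followed at 480 nm every 20 s for 4 min.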
Anthrax LT inh: qHTS Assay for Anthrax Lethal Toxin Internalization | Cells, anthrax lethal toxin internalization, FRET ratio (460/530) | Potency, µM (top dose mostly 40 µM), for the others: at the top dose activity change, negative = inhibition, hits mostly inhibitors | hit rate 0.67% among 70,000; further: on the % scale 0 is the no-effect control and ±100 the full control effect; nearly all actives have a fitted effect of over 50% in size
The depositor's hits bear a star; ! = not active in a repeat; [ ] = another dose, or the depositor's remark. Only some compounds are listed: those with a hit (about 2.4% of all), similar ones and a draw of the others. Unless noted, the call rests on the fitted dose curve. Potency means the concentration at half of the fitted maximal effect.

Results for CCCNC(=O)c1cc(-c2ccc(O)cc2)on1 ?
SmPrx2 inh: >57; AmpC det inh: 4%; AmpC inh no det: -16%; Anthrax LT inh: 0%

How did CC(C)(O)[C@H]1[C@H]2OC(=O)[C@@H]1[C@]1(O)C[C@H]3O[C@]34C(=O)O[C@H]2[C@]14C (tested in a mixture with another compound) do in these assays?
SmPrx2 inh: >57; AmpC det inh: -4%; AmpC inh no det: 6%; Anthrax LT inh: 2%

How did COc1ccc(NC(=O)c2nnn(Cc3cccc(F)c3)c2N)c(OC)c1 do in these assays?
SmPrx2 inh: >57; AmpC det inh: 11%; AmpC inh no det: 2.5µM*[single pt active]; Anthrax LT inh: -4%

How did CCOC(=O)N1CCN(C(=O)C2CCCN(S(=O)(=O)c3cccnc3)C2)CC1 (stereo not drawn) do in these assays?
SmPrx2 inh: >57; AmpC det inh: 14%; AmpC inh no det: 4µM*[single pt active]; Anthrax LT inh: 1%

Results for OC[C@@H](O)[C@@H](O)[C@@H](O)[C@@H](O)c1nc2ccc(Cl)cc2[nH]1 ?
SmPrx2 inh: >57; AmpC det inh: -2%[5.75 µM]; AmpC inh no det: 7%[5.75 µM]; Anthrax LT inh: inconclusive

Results for c1nc(N2CC2)c2cnn([C@@H]3CCCCO3)c2n1 ?
SmPrx2 inh: >57; AmpC det inh: -2%[5.75 µM]; AmpC inh no det: 7%[5.75 µM]; Anthrax LT inh: -16%[8 µM]

How did CCOc1ccc(Cn2nnc(C(=O)Nc3cc(C)cc(C)c3)c2N)cc1 do in these assays?
SmPrx2 inh: >57; AmpC det inh: 9%; AmpC inh no det: 4µM*[single pt active]; Anthrax LT inh: inconclusive

Results for CSc1nc(C)cc(Nc2ccc(O)c(CN3CCCCC3)c2)n1 ?
SmPrx2 inh: >57; AmpC det inh: -4%[5.75 µM]; AmpC inh no det: 0%[5.75 µM]; Anthrax LT inh: inconclusive

How did Cc1occc1C(=O)n1nnc2ccccc21 do in these assays?
SmPrx2 inh: >57; AmpC det inh: 10µM*; AmpC inh no det: 10µM*; Anthrax LT inh: -21%

Results for CNC(=O)[C@@H]1O[C@@H](n2cnc3c(NCc4ccc(N)cc4)ncnc32)[C@@H](O)[C@H]1O ?
SmPrx2 inh: >57; AmpC det inh: 0%; AmpC inh no det: -2%; Anthrax LT inh: -7%

What do the screens show for `Clc1cc2c(c(CSC3=NCN(CC4CC4)CN3)c1)OCOC2`?
SmPrx2 inh: >57; AmpC det inh: -3%[5.75 µM]; AmpC inh no det: -4%[5.75 µM]; Anthrax LT inh: -6%[8 µM]

Results for Cn1c(=O)oc2cc(S(=O)(=O)N3CCC(C(=O)NCc4cccs4)CC3)ccc21 ?
SmPrx2 inh: >57; AmpC det inh: 11%; AmpC inh no det: 3.2µM*[single pt active]; Anthrax LT inh: -2%

What do the screens show for `COc1ccc(-c2nc(CS(=O)CC(=O)NCc3ccc4c(c3)OCO4)c(C)o2)cc1` (stereo not drawn)?
SmPrx2 inh: >57; AmpC det inh: 14%; AmpC inh no det: 96%; Anthrax LT inh: -5%

How did Cn1c(C(=O)NCCN2CCCCCC2)cc2c(=O)n(C)c3ccccc3c21 do in these assays?
SmPrx2 inh: >57; AmpC det inh: 10%; AmpC inh no det: 128%; Anthrax LT inh: 1.6µM*

Results for COc1cccc(NC(=O)CN2C(=O)COc3ccc(Cl)cc32)c1 ?
SmPrx2 inh: >57; AmpC det inh: 12%; AmpC inh no det: -5%; Anthrax LT inh: 16µM*

Results for CCOC(=O)N1CCN(C(=O)c2ccccc2-c2ccccc2)CC1 ?
SmPrx2 inh: >57; AmpC det inh: -2%; AmpC inh no det: 43%; Anthrax LT inh: inconclusive

Results for CC(=O)[C@@H]1CC[C@H]2[C@H]3CC[C@H]4C[C@@H](O)CC[C@]4(C)[C@@H]3CC[C@]12C ?
SmPrx2 inh: >57; AmpC det inh: -3%; AmpC inh no det: 10%; Anthrax LT inh: -19%

What do the screens show for `C[C@H]1C[C@H]2[C@H]3CCC4=CC(=O)C=C[C@@]4(C)[C@]3(F)[C@H](O)C[C@]2(C)[C@@]1(O)C(=O)COP(=O)(O)O`?
SmPrx2 inh: >57; AmpC det inh: -1%[5.75 µM]; AmpC inh no det: 3%[5.75 µM]; Anthrax LT inh: -7%[8 µM]

Results for COC(=O)CCc1nc2ccccc2[nH]c1=O ?
SmPrx2 inh: >57; AmpC det inh: 4%; AmpC inh no det: -5%; Anthrax LT inh: 0%

What do the screens show for `CC(=O)Oc1cc(OC(C)=O)c2c(=O)cc(-c3ccc(OC(C)=O)c(OC(C)=O)c3)oc2c1`?
SmPrx2 inh: >57; AmpC det inh: -4%; AmpC inh no det: 16%; Anthrax LT inh: inconclusive

What do the screens show for `O=c1c(CCc2ccccc2)nc2cnc(Nc3ccccc3)nc2n1Cc1cccs1`?
SmPrx2 inh: >57; AmpC det inh: 1%; AmpC inh no det: -14%; Anthrax LT inh: inconclusive

How did O=C1Cc2c([nH]c3ccc(Br)cc23)-c2ccccc2N1 do in these assays?
SmPrx2 inh: >57; AmpC det inh: -4%; AmpC inh no det: 16µM*!; Anthrax LT inh: -18%

How did C[C@@H]1O[C@@H](OC[C@@H]2O[C@@H](Oc3c(-c4ccc(O)c(O)c4)oc4cc(O)cc(O)c4c3=O)[C@H](O)[C@H](O)[C@@H]2O)[C@H](O)[C@H](O)[C@@H]1O do in these assays?
SmPrx2 inh: >57; AmpC det inh: 0%; AmpC inh no det: 1%; Anthrax LT inh: -19%

How did COc1ccc(-c2cnc(SCC(=O)Nc3ccc4c(c3)OCO4)n2Cc2ccco2)cc1 do in these assays?
SmPrx2 inh: >57; AmpC det inh: -3%; AmpC inh no det: -11%; Anthrax LT inh: inconclusive

Results for Oc1ccc2c3c1O[C@H]1c4c(c5ccccc5n4Cc4ccccc4)C[C@]4(O)[C@H](C2)N(CC2CC2)CC[C@@]314 ?
SmPrx2 inh: >57; AmpC det inh: -2%; AmpC inh no det: 35%; Anthrax LT inh: 25µM*

How did COc1cccc(C2CC(c3ccc(F)cc3)Nc3nc(N)nn32)c1 (stereo not drawn) do in these assays?
SmPrx2 inh: >57; AmpC det inh: 11%; AmpC inh no det: 2.5µM*[single pt active]; Anthrax LT inh: -1%

How did O=C(Cl)c1cccc([N+](=O)[O-])c1 do in these assays?
AmpC det inh: 14%; AmpC inh no det: 0%; Anthrax LT inh: 13%

Results for COc1ccc(C2C(C(C)=O)=C(O)C(=O)N2CCO)c(OC)c1 (stereo not drawn) ?
SmPrx2 inh: >57; AmpC det inh: -3%; AmpC inh no det: -3%; Anthrax LT inh: -21%

What do the screens show for `CCCSCCCNC(=O)CC1Oc2ccccc2NC1=O` (stereo not drawn)?
SmPrx2 inh: >57; AmpC det inh: 12%; AmpC inh no det: 4µM*[single pt active]; Anthrax LT inh: -1%

Results for CNc1ncnc2c1ncn2[C@H]1C[C@@H](OP(=O)(O)O)[C@H](COP(=O)(O)O)O1 ?
SmPrx2 inh: >57; AmpC det inh: -2%; AmpC inh no det: -1%; Anthrax LT inh: 6%

What do the screens show for `COCCNC(=O)CS(=O)Cc1nc(-c2ccc(OC)cc2)oc1C` (stereo not drawn)?
SmPrx2 inh: >57; AmpC det inh: 12%; AmpC inh no det: 3.2µM*; Anthrax LT inh: -6%

What do the screens show for `Cc1ccc2c(c1)NC(=O)C(CC(=O)O)O2` (stereo not drawn)?
SmPrx2 inh: >57; AmpC det inh: 10%; AmpC inh no det: 2%; Anthrax LT inh: -2%

How did O=C(c1ccc(F)cc1)C(CN1CCOCC1)c1ccccc1 (stereo not drawn) do in these assays?
AmpC det inh: -4%; AmpC inh no det: 42%; Anthrax LT inh: 13µM*
